Compounds without any hit were thinned out: in the full panel of roughly 83,000, 20% have a hit.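 Interpretation: 100, growth as untreated; towards 0, rising growth inhibition; 0, no net growth; 0 to -100, cell death. Compounds scoring below 10 were considered active.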 Values without a mark were called inactive. Activity calls are given as the source filed them.
Tested on: MDA-MB-468 breast
Assay: NCI-60 one-dose screen, 48 h (100 = growth as untreated, 0 = no growth, -100 = all killed)
Conditions: 10 µM unless noted

**Q.** Which growth does the source give for `C=C1CC[C@@]2(C#N)[C@H]3[C@H](CC[C@@H]2C)[C@@H](C)C[C@@H](CC(C)(C)C#N)[C@H]13` here?
**A.** 59.7%

**Q.** How did the growth turn out when `CN1C(C(=O)Nc2ccccn2)=C(O)c2sc(Cl)cc2S1(=O)=O` was run?
**A.** 98.7%

**Q.** With `N#Cc1c(Nc2cccc(Cl)c2)sc(C(=O)c2cc3cc(Cl)ccc3o2)c1N` as the molecule, how does the growth read?
**A.** 100%

**Q.** Which growth does the source give for `Cc1nc(-c2ccccc2)sc1CC#N` here?
**A.** 104%

**Q.** With `CO[C@H]1C[C@@H]2CC[C@@H](C)[C@@](O)(O2)C(=O)C(=O)N2CCCC[C@H]2C(=O)O[C@H]([C@H](C)C[C@@H]2CC[C@@H](O)[C@H](OC)C2)CC(=O)[C@H](C)/C=C(\C)[C@@H](O)[C@@H](OC)C(=O)[C@H](C)C[C@H](C)\C=C/C=C/C=C/1C` as the molecule, how does the growth read?
**A.** 1.57% (active)

**Q.** With `COc1ccc(-c2cc3c4c(nc5ccccc5c4c2)CC(c2cc(OC)c(OC)c(OC)c2)O3)cc1` (centres undefined) as the molecule, how does the growth read?
**A.** 26.6%

**Q.** With `C/C(=N\NC(N)=S)c1nc2ccc(Cl)cc2[nH]1` as the molecule, how does the growth read?
**A.** 44.2%

**Q.** `O=C1Nc2ccc(Br)cc2/C1=N/c1n[nH]c(=S)s1` was tested. Which growth did it give?
**A.** 103%

**Q.** `CCn1c(Sc2nnc(NC(=O)CSC(=S)N3CCCCC3)s2)nc2c1c(=O)n(C)c(=O)n2C` was tested. Which growth did it give?
**A.** 98.7%

**Q.** With `CN1CCN(CC(=O)Nc2cccc(-n3cc(-c4ccncc4)c(-c4ccc(Cl)c(O)c4)n3)c2)CC1` as the molecule, how does the growth read?
**A.** 10.7%

**Q.** For `NCCNc1nc2ccccc2c2c(=O)c3cccc(F)c3sc12`, which growth is on record?
**A.** 70.6%

**Q.** Which growth does the source give for `O=C(CN1CCOCC1)Nc1ccc(-c2nc3ccccc3s2)cc1` here?
**A.** -6.69% (active)

**Q.** For `CC1OC(O[C@@H]2[C@H](O)C(CO)OC(O[C@H]3COC(O[C@H]4CC[C@]5(C)[C@H]6CC[C@]78OC[C@@]9(CC[C@](C)(C=O)C[C@H]97)C(=O)C[C@@]8(C)[C@]6(C)CC[C@H]5C4(C)C)[C@@H](O)[C@@H]3O)[C@H]2OC2OC[C@@H](O)[C@@H](O)[C@@H]2O)[C@@H](O)[C@@H](O)[C@H]1O` (some centres undefined), which growth is on record?
**A.** 104%

**Q.** With `CC(C)(C)CC(C)(C)c1ccc(OCCOCC[N+](C)(C)CC(=O)[O-])cc1` as the molecule, how does the growth read?
**A.** 108%

**Q.** How did the growth turn out when `COc1ccc(/C=N/NC(=O)c2cccc3cc[nH]c23)cc1O` was run?
**A.** 11.3%

**Q.** Which growth does the source give for `Cc1cc2nc(C(Cl)Cl)nc(-c3ccc(S(=O)(=O)N(C)C)cc3)n2n1` here?
**A.** -20.2% (active)

**Q.** For `CCc1oc2ccccc2c1C(=O)c1cc(Br)c(O)c(Br)c1`, which growth is on record?
**A.** 6.28% (active)

**Q.** Which growth does the source give for `N=C(N)c1ccc(-c2ccc(-c3ccc(F)cc3)s2)s1` here?
**A.** -77% (active)

**Q.** How did the growth turn out when `O=C(Cn1cc(CN2C(=O)c3ccc([N+](=O)[O-])cc3C2=O)nn1)Nc1ccc(F)cc1Cl` was run?
**A.** 97.9%

**Q.** For `CC(=O)O[C@H]1CC[C@]2(C)[C@H]3C(=O)C=C4[C@@H]5C[C@](C)(C(=O)N6CCCNCC6)CC[C@]5(C)CC[C@@]4(C)[C@]3(C)CC[C@H]2C1(C)C`, which growth is on record?
**A.** -85.2% (active)

**Q.** How did the growth turn out when `CCN1CC(=O)N(/N=C2\C(=O)Nc3ccccc32)C1=S` was run?
**A.** 73.1%

**Q.** For `O=C1c2cccnc2C(=O)c2c1c(C(=O)NCCCN1CCCCC1)c1ccccn21`, which growth is on record?
**A.** -73.9% (active)

**Q.** `O=C(CCCCC1CCSS1)Nc1ncnc2n[nH]c(-c3ccc(Oc4ccccc4)cc3)c12` (centres undefined) was tested. Which growth did it give?
**A.** 95.9%

**Q.** How did the growth turn out when `CCOc1ccccc1NC1=C(Cl)C(=O)c2nc(C)ccc2C1=O` was run?
**A.** -90.7% (active)

**Q.** How did the growth turn out when `COc1cc2c(c(OC)c1OC)-c1ccc(SC)c(=O)cc1[C@@H](NC1OC(CO)C(O)C(O)C1O)CC2` (some centres undefined) was run?
**A.** 23.6%

**Q.** How did the growth turn out when `O=C(N/N=C/c1cccc(O)c1)c1ccccc1Nc1cccc(C(F)(F)F)c1` was run?
**A.** 27%

**Q.** For `COc1cc2c(Oc3ccc(NC(=O)C4(C(=O)Nc5ccc(F)cc5)CC4)cc3F)ccnc2cc1OCCCN1CCOCC1`, which growth is on record?
**A.** 12.1%

**Q.** `COc1nc2c(cc1S(=O)(=O)c1ccccc1)CCc1c-2cnn1-c1ccccc1Cl` was tested. Which growth did it give?
**A.** 40.4%

**Q.** With `O=C1CC(C(F)(F)F)=NN1C(=O)c1nn(-c2ccc(Cl)cc2)cc1O` as the molecule, how does the growth read?
**A.** 116%

**Q.** With `CC1(C)CC(=O)c2c(ccc(C(=O)C[C@H](N)CO)c2N)O1` as the molecule, how does the growth read?
**A.** 3.17% (active)

**Q.** Which growth does the source give for `CCOC(=O)c1cc2c(n1Cc1cc(OC)c(OC)c(OC)c1)-c1oncc1CCC2` here?
**A.** 15.7%

**Q.** With `C/C(=N\NC(=O)CSc1nc2sc3c(c2c(=O)n1-c1ccccc1)CCC(C)C3)c1ccc(Cl)cc1` (centres undefined) as the molecule, how does the growth read?
**A.** -28% (active)

**Q.** `Fc1ccc(Cc2ccc(F)cc2)cc1` was tested. Which growth did it give?
**A.** 104%

**Q.** How did the growth turn out when `NS(=O)(=O)Oc1ccc(-c2sc3cc(O)ccc3c2C(=O)c2ccc(OCCN3CCCCC3)cc2)cc1` was run?
**A.** 95.1%

Source: PubChem BioAssay (NCI)
